An excerpt weighted towards active compounds, which were near 1.3% of everything screened.
MOR-DOR ag: agonists of human mu-delta opioid receptor heterodimerization. 340,000 compounds, 0.3% hits. P35372+P41143. cells, OPRM1-OPRD1 heterodimerization, luminescence. activation, % at 9.3 µM; in the data active = activation above about 18%;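 note: 0% = vehicle-treated cells and 100% = reference agonist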
Target sequence (P35372 whole entry, looked up): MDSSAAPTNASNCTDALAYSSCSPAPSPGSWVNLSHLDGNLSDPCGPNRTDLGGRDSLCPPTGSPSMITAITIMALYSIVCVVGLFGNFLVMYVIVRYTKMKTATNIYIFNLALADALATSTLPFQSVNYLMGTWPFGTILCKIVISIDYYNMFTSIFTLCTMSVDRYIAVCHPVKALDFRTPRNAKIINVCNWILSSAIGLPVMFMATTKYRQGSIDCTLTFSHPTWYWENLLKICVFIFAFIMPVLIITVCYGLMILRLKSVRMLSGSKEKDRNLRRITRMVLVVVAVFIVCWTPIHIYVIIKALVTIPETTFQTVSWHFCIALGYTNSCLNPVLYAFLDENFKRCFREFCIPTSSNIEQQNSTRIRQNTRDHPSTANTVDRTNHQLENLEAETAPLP
Target sequence (P41143 whole entry, looked up): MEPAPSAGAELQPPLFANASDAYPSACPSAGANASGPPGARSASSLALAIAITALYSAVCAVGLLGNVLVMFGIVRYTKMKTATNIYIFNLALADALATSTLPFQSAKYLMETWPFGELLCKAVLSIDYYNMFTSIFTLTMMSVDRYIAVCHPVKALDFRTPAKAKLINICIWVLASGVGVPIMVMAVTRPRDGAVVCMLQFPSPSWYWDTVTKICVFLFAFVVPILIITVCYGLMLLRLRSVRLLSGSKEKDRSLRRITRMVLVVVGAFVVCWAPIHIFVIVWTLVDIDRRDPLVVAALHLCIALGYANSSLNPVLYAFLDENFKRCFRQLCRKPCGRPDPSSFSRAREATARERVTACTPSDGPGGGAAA
OPRM1-OPRD1 inv: inverse agonist of human OPRM1-OPRD1 heterodimerization | cell-based MOR-DOR heterodimer luminescence, inverse agonism | inhibition, % at 9.3 µM | 340,000 compounds, 0.21% hits | AID 504357; in the data active = inhibition above about 22%, passing the limit was not always enough;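 note: 0% = cells with DMSO and 100% = wells without cells with DMSO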
HTR5A inv ag: inverse agonist of human HTR5A in OPRM1-OPRD1 counter-screen. P47898. HTR5A cell line, luminescence, inverse agonism. inhibition, % at 9.3 µM. 340,000 compounds, 0.083% hits; in the data active = inhibition mostly above about 23%, no sharp cut-off; inactive = mostly below about 18%;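 note: 0% = cells with DMSO and 100% = no-cell wells with DMSO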
Yeast superoxide: caloric restriction mimetics inhibiting age-related superoxide in yeast. S. cerevisiae aged cells, superoxide DHE fluorescence; active compounds read low. AID 2690. 330,000 compounds, 0.18% hits. superoxide response (% of plate mean), % at 10 µM;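 active = superoxide response under a set limit, about three screen SD below normal, cut at about 65% in these data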;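 note: yeast aged for seven days with compound at 30 °C before DHE staining; 100% = average MFI of all compound-treated wells on the plate with controls excluded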
HTR5A ag: counter-screen for OPRM1-OPRD1 agonists: human HTR5A agonism. P47898. HTR5A agonist assay, luminescence, cell-based. activation, % at 9.3 µM. 340,000 compounds, 0.61% hits. AID 504692; in the data active = activation mostly above about 9.5%, no sharp cut-off; inactive = mostly below about 7.6%;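 note: 0% = cells with vehicle only and 100% = reference agonist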
PvdQ inh: blocks Pseudomonas aeruginosa PvdQ acylase activity; purified PvdQ acylase, fluorescence plate reader; 340,000 compounds, 0.063% hits; inhibition, % at 10 µM; in the data active = inhibition above about 30%, passing the limit was not always enough;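 note: 0% = vehicle neutral wells and 100% = reference inhibitor wells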
An asterisk follows results filed as active; . = no result given.

SMILES	MOR-DOR ag	OPRM1-OPRD1 inv	HTR5A inv ag	Yeast superoxide	HTR5A ag	PvdQ inh
COc1ccc(CCNC(=O)/C(C#N)=C/c2ccc(OCC(=O)NCC3CCCO3)cc2)cc1OC (stereo unspecified)	-3	17	-8	99	1	35*
O=C(COC(=O)c1cncc(Br)c1)NC12CC3CC(CC(C3)C1)C2	.	.	.	109	.	.
COc1ccc(Cc2nc(-c3ccc(-n4cccc4)cc3)no2)cc1OC	1	-5	-32	111	11*	4
Cc1cc(NC(=O)c2cc([N+](=O)[O-])ccc2Cl)no1	-1	5	-1	95	3	88*
COc1ccc(C(=O)Nc2ccc(N3CCN(Cc4ccccc4)CC3)cc2)cc1	.	.	.	90	.	-15
Cc1ccc(Nc2nc(-c3ccc(S(=O)(=O)N4CCCC4)cc3)cs2)cc1C	2	-9	3	82	10*	1
CC1Nc2ncnc(N3CCN(c4ccccc4)CC3)c2N(Cc2ccc(Br)cc2)C1=O (stereo unspecified)	-13	71*	69*	106	-25	9
COc1ccc(CNC(=O)c2ccc(N(C)S(=O)(=O)c3ccc(C)cc3)cc2)cc1	-2	11	-20	99	0	0
COc1ccccc1C(C#N)c1cccc(Cl)n1 (stereo unspecified)	-3	14	8	118	-2	116*
c1cc(CCCc2ccncc2)ccn1	-1	5	-11	97	4	-9
COc1cc(OC)c(OC)cc1CN1CCN(C(=O)CC(C)C)CC1	-2	10	-2	111	1	-5
COc1ccc(OC)c(NC(=O)COC(=O)CCc2nc3ccccc3c(=O)[nH]2)c1	-3	18	-12	106	3	-7
COc1ccc(C2=NN(C(=O)CSc3ncccn3)C(c3ccc(C)cc3)C2)cc1 (stereo unspecified)	2	-9	-10	98	8	-17
COC(=O)c1ccc(OC)c(OC2CCCC2)c1	2	-11	14	100	-1	-18
Cc1cc(C2=CC(=O)C[C@H](c3ccc4c(c3)OCO4)C2)ccc1F	0	0	-6	110	-1	-2
C#CCOCCOCCOCCNc1nc(N2CCN(C(=O)C([C@@H](C)CC)n3cc(C(N)COC(=O)C(F)(F)F)nn3)CC2)nc(N2CCN(C(=O)[C@H](CCC(=O)O)n3cc(C(N)CC(C)C)nn3)CC2)n1 (stereo partly specified)	.	.	.	96	.	.
Cc1cc(NC(=O)c2c(F)c(F)c(F)c(F)c2F)no1	-1	6	-24	114	-3	63*
Cc1ccc(NC(=O)C(C)OC(=O)Cn2cnc3ccccc3c2=O)cc1 (stereo unspecified)	-2	11	24	93	-9	-7
COc1cc(/C=C/C(=O)Nc2cccc(S(=O)(=O)NC3=NCCCCC3)c2)ccc1OCC#N	-1	4	-14	102	1	-15
Cc1cc(NC(=O)c2cc(Cl)ccc2Cl)no1	-1	6	0	79	-1	75*
COc1ccccc1-c1nc(SCC(=O)O)n[nH]1	1	-7	-5	96	-1	-11
CC1=[N+](C)c2ccc3ccccc3c2C1(C)C	9	-69	-37	102	13*	-1
COc1ccccc1CCNC(=O)C(=O)NCC1OCCN1S(=O)(=O)c1ccc(F)cc1 (stereo unspecified)	0	-1	-3	114	1	-14
Cc1nn(Cc2noc(C(=O)NC3CCC(C)CC3)n2)c(C)c1Br (stereo unspecified)	1	-3	-13	105	4	-2
CN(Cc1ccccc1)c1ncnc2ccc(Br)cc12	2	-14	10	92	4	97*
SMILES	MOR-DOR ag	OPRM1-OPRD1 inv	HTR5A inv ag	Yeast superoxide	HTR5A ag	PvdQ inh
CC1CCC(NC(=O)CNC(=O)Cc2cccc3ccccc23)CC1 (stereo unspecified)	1	-10	4	105	2	-16
COC(=O)c1ccc(CNC(=O)[C@@H]2CCCN2S(=O)(=O)c2ccccc2F)cc1	-4	16	-9	99	3	9
CCOC(=O)c1ccc(N=c2scc(C)n2CC)cc1	0	1	-36	95	13*	-7
Cc1ccc2[nH]c(=O)c3cc(C(=O)N(C)c4ccccc4C)sc3c2c1	-3	13	0	89	0	1
CNS(=O)(=O)c1cc(-c2nnc(Nc3ccc(CC(N)=O)cc3)c3ccccc23)ccc1C	-4	20	0	101	0	1
COc1ccc(CN2C(=O)C(C)Nc3ncnc(N4CCN(c5ccccc5)CC4)c32)cc1 (stereo unspecified)	-11	50*	42*	94	-13	-16

Screening data from PubChem.
